Source: PubChem BioAssay (NCATS)
Inconclusive results are not listed. Values without a mark were called inactive. Calls of active or inactive are those of the source. Calls follow the shape of the dose curve; as a rule, active = well fitted inhibition curve with a large enough effect; inconclusive = small, poorly fitted or top-dose-only effect; inactive = flat fitted curve, though single readings scatter.

Experiment: P-glycoprotein substrates identified in KB-8-5-11 adenocarcinoma cell line, qHTS therapeutic library screen (AID 1346987); also: nearly all actives have a fitted effect of over 65% in size
Conditions: KB-8-5-11 (P-gp overexpressing) viability, CellTiter-Glo, 72 h; series mostly up to 44.5 µM; activity change, negative = cytotoxicity: at the top concentration
Outline: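 KB-8-5-11, a colchicine-selected P-gp-overexpressing KB-3-1 subline, was grown without colchicine for the assay. Cells were seeded at 500 cells/well, dosed in concentration-response and incubated 72 h at 37 degree C, 5% CO2. Viability was read by CellTiter-Glo luminescence.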
% is scaled to controls: 0 for no effect and ±100 for the full control effect; potency is read from the fitted curve at half-maximal effect.

Structure (SMILES)	activity change, negative = cytotoxicity	outcome	Potency
COc1cc(N2CCN(C)CC2)ccc1N	-8.9%		
COCC(C(=O)OC1CC2CCC(C1)N2C)c1ccccc1 (stereo not given)		inactive	
N#CC(O[C@@H]1O[C@H](CO)[C@@H](O)[C@H](O)[C@H]1O)c1ccccc1 (stereo not given in full)		inactive	
CC[C@H]1C2CC3[C@@H]4N(C)c5ccccc5[C@]45C[C@@H]([C@H]2[C@H]5O)N3[C@H]1O	5.33%		
NC(=O)c1ncn2c1CN=C(c1ccccc1Br)c1cc(F)ccc1-2	8.94%		
Cc1c(N2C(=O)[C@@H]3[C@H](O)CCN3C2=O)ccc(C#N)c1Cl	8.5%		
CC(=O)O[C@@H]1[C@H]2CC[C@H]3[C@@](C)(O)[C@@H]4C[C@H](O)C(C)(C)[C@@]4(O)[C@H](O)C[C@@]13C[C@@]2(C)O		inactive [at 17.3 µM]	
CC(=O)N1N=C(c2ccc(N)cc2)c2cc3c(cc2C[C@H]1C)OCO3	-6.09%		
COC(=O)[C@]12CCCC(C)(C)C1CCc1cc(C(C)C)c(O)c(O)c12 (stereo not given in full)	-3.38%		
COc1ccc(CN(C(=O)[C@@H](N)Cc2c(C)cc(C(N)=O)cc2C)[C@@H](C)c2ncc(-c3ccccc3)[nH]2)cc1C(=O)O	-1.31%		
C=CC/C=C\C/C=C\CCCCCCCc1cc(O)cc(O)c1	-10.9%		
CN1C2CCC1CC(OC(=O)N1Cc3ccccc3NC1=O)C2 (stereo not given)		inactive	
COC(=O)CC1CC2(C(=O)c3c(O)cccc3C2(O)C(=O)OC)C(C)O1 (stereo not given)		inactive	
c1cncc(OC[C@@H]2CCN2)c1	9.46%		
Cc1c(Cl)c(OCC(=O)N2CCN(C)CC2)nc2sc(C(=O)NC3CC3)c(N)c12	-11.7%		
CN1CCc2cc3c(cc2C1C1OC(=O)c2c1ccc1c2OCO1)OCO3 (stereo not given)	1.98%		
C#CCO[C@H]1CN2CCC1CC2		inactive	
CC1CCCC(O)CC(=O)Cc2cc(O)cc(O)c2C(=O)O1 (stereo not given)	8.03%		
COc1ccsc1CNCC[C@@]1(c2ccccn2)CCOC2(CCCC2)C1		inactive	
C1=C(c2cnc[nH]2)c2ccsc2CC1		inactive	
CC1=CC2(O)/C=C/C(C)(O)C(O)C(O)/C=C/C(=O)OC23C(=O)NC(CC(C)C)C3C1C (stereo not given)		inactive [at 17.3 µM]	
C/C=C1/CN2CC[C@]34C(=Nc5ccc(OC)cc53)C2C[C@@H]1C4(CO)C(=O)OC (stereo not given in full)	7.25%		
CO[C@@H]1[C@H](O)[C@@H](O[C@@H]2C[C@H]3CC[C@@H]4C(CC[C@]5(C)[C@@H](C6=CC(=O)OC6)CC[C@]45O)[C@@]3(C)[C@H](O)C2)O[C@H](C)[C@@H]1O (stereo not given in full)			252 nM (active)
C[C@@H]1CCC/C=C/[C@H]2C[C@@H](O)C[C@@H]2[C@@H](O)/C=C/C(=O)O1			164 nM (active)
C[C@]12CCC(=O)C=C1CC[C@@H]1[C@@H]2[C@@H](O)C[C@]2(C)C(=O)CC[C@@H]12	7.19%		
CCC(C)(O)C1(C(=O)O)COC(=O)C1 (stereo not given)		inactive [at 93.4 µM]	
COC(=O)C1=COC(C)C2CN3CCC4(C(=O)Nc5ccccc54)C3CC12 (stereo not given)	-24.9%		
CC1(C)C(=O)N(c2ccc(C#N)c(C(F)(F)F)c2)C(=O)N1CCCCO	-12.1%		
O=C1N[C@@H](Cc2ccccc2)CN2CCCC[C@@H]12	-2.91%		
CN1C(=O)CN=C(c2ccccc2Cl)c2cc(Cl)ccc21	-3.81%		
